# Source: ChEMBL document CHEMBL3988442, “University of Dundee, Small-Polar-MMV Screening Library” (2021)
# For some assays here: Results with a measured potency or affinity are listed apart.
# Key:
# Set-up in all cases: scale not given: direction of the effect not stated beside the values
# [1] = biological target: Protein translocase subunit SecA (Escherichia coli (strain K12)) (UniProt P10408); assay: Assay to Identify E. coli SecA ATPase Inhibitors; format: functional; settings: 30 µM
# [2] = biological target: T1, Ubiquitin-activating enzyme e1, putative (Leishmania donovani (strain BPK282A1)) (UniProt E9BSI1); assay: Leishmania donovani Ubiquitin Activating Enzyme (LdE1); format: functional; settings: 30 µM
# T1 sequence (whole entry): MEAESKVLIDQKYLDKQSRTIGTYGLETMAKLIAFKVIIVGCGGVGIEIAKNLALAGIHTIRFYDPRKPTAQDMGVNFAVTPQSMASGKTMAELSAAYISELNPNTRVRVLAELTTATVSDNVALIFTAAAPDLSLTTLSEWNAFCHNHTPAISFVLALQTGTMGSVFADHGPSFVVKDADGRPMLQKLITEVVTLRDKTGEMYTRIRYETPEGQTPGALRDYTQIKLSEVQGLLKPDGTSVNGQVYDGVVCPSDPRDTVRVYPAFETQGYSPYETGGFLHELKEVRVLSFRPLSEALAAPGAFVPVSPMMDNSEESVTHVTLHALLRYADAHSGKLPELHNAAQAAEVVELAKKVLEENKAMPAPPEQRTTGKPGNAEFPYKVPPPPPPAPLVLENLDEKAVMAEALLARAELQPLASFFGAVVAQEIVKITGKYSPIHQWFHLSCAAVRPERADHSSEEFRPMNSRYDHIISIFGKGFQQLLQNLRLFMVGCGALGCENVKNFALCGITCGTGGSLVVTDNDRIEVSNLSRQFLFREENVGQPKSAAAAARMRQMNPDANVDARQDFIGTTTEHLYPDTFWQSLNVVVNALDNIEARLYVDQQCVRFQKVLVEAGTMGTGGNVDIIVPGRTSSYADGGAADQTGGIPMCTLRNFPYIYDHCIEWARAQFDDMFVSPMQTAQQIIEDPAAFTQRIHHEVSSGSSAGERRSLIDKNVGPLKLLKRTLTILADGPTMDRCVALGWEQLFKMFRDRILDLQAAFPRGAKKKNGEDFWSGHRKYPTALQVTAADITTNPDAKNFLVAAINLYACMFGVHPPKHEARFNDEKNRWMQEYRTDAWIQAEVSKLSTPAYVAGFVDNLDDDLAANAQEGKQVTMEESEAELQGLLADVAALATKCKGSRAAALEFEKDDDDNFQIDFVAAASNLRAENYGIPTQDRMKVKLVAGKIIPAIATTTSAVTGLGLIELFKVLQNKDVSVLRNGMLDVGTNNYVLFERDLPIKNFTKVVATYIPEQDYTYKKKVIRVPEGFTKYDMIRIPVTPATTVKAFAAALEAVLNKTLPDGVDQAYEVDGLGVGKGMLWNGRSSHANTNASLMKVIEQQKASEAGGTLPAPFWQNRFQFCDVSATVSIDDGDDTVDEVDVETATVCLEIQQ
# [3] = biological target: Sialic acid-binding Ig-like lectin 9 (Homo sapiens) (UniProt Q9Y336); assay: Hs-Siglec9 ALPHAscreen SOP 20170721; settings: 10 µM
# Trypanosoma cruzi = assay: Trypanosoma cruzi phosphomannomutase and mannose-1-phosphate guanylyltransferase assay; format: functional; settings: 10 µM
# [4] = biological target: T2, Arginase-2, mitochondrial (Homo sapiens) (UniProt P78540); assay: in vitro enzyme assay to detect the production of urea directly proportional to the activity of Arginase II; format: functional; settings: 33.3 µM; also: in the data most compounds retested in dose-response had high values
# T2 sequence (whole entry): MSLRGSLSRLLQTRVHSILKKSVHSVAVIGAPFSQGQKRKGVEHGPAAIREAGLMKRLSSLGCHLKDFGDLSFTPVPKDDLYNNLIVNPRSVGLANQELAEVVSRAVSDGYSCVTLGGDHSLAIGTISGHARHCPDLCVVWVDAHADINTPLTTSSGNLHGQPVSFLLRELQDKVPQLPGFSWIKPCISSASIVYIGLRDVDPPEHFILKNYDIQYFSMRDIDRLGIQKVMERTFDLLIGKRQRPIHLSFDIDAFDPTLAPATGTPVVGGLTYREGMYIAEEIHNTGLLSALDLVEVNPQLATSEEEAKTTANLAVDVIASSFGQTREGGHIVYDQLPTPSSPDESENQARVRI
# [5] = biological target: T3, Proteasome subunit beta (Trypanosoma cruzi) (UniProt O96673); assay: Trypanosoma cruzi proteasome chymotrypsin-like activity (TcProtChymo) assay.; also: in the data most compounds retested in dose-response had high values; format: functional; settings: 9.37 µM
# T3 sequence (whole entry): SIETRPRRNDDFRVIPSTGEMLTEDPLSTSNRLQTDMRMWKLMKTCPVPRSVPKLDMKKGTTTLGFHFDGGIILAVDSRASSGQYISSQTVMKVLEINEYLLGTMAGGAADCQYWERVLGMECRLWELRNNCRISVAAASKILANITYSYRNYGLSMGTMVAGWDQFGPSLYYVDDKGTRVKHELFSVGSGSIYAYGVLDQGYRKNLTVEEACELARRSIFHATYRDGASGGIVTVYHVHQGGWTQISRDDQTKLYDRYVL
# Homo sapiens = species on record: Homo sapiens; assay: To identify inhibition of the IFN signalling (Jak-Stat) pathway via expression of an eGFP reporter gene under the control of an IFN-stimulated response element (ISRE) containing MxA promoter.; format: functional; settings: 30 µM
# [6] = biological target: T4, Tyrosyl-tRNA synthetase, putative (Trypanosoma cruzi (strain CL Brener)) (UniProt Q4DSP6); assay: Trypanosoma cruzi tyrosyl tRNA synthetase (TcYRS) _High Tyrosine SOP; format: functional; settings: 30 µM; also: in the data most compounds retested in dose-response had high values
# T4 sequence (whole entry): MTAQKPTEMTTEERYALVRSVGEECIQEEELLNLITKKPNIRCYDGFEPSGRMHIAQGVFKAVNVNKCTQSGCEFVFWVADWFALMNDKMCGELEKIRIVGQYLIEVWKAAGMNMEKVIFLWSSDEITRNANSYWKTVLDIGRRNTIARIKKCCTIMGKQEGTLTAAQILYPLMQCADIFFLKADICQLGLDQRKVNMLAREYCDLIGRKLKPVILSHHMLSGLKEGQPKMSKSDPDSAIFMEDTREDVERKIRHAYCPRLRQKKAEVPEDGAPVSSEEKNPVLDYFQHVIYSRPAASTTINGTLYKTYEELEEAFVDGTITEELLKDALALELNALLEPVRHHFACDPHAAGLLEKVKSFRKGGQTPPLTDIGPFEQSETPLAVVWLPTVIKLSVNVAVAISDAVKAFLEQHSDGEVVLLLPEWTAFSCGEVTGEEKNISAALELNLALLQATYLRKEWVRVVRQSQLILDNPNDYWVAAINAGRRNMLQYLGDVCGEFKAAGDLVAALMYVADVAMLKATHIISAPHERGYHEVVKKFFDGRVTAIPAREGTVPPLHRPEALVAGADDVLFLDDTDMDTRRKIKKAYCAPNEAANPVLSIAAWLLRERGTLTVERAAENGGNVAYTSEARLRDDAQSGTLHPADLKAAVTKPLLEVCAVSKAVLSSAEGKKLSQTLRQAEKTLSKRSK
# [7] = biological target: T4, Tyrosyl-tRNA synthetase, putative (Trypanosoma cruzi (strain CL Brener)); assay: Trypanosoma cruzi tyrosyl tRNA synthetase (TcYRS) SOP; format: functional; settings: 30 µM
# [8] = biological target: Chromo domain-containing protein 1 (Saccharomyces cerevisiae (strain ATCC 204508 / S288c) (Baker's yeast)) (UniProt P32657); assay: ScCHD-1 Enzyme Inhibition Assay; format: functional; settings: 30 µM; also: in the data most compounds retested in dose-response had high values
# Chromo domain-containing protein 1 (Saccharomyces cerevisiae (strain ATCC 204508 / S288c) (Baker's yeast)), sequence (P32657 whole entry, the tested form may be a part): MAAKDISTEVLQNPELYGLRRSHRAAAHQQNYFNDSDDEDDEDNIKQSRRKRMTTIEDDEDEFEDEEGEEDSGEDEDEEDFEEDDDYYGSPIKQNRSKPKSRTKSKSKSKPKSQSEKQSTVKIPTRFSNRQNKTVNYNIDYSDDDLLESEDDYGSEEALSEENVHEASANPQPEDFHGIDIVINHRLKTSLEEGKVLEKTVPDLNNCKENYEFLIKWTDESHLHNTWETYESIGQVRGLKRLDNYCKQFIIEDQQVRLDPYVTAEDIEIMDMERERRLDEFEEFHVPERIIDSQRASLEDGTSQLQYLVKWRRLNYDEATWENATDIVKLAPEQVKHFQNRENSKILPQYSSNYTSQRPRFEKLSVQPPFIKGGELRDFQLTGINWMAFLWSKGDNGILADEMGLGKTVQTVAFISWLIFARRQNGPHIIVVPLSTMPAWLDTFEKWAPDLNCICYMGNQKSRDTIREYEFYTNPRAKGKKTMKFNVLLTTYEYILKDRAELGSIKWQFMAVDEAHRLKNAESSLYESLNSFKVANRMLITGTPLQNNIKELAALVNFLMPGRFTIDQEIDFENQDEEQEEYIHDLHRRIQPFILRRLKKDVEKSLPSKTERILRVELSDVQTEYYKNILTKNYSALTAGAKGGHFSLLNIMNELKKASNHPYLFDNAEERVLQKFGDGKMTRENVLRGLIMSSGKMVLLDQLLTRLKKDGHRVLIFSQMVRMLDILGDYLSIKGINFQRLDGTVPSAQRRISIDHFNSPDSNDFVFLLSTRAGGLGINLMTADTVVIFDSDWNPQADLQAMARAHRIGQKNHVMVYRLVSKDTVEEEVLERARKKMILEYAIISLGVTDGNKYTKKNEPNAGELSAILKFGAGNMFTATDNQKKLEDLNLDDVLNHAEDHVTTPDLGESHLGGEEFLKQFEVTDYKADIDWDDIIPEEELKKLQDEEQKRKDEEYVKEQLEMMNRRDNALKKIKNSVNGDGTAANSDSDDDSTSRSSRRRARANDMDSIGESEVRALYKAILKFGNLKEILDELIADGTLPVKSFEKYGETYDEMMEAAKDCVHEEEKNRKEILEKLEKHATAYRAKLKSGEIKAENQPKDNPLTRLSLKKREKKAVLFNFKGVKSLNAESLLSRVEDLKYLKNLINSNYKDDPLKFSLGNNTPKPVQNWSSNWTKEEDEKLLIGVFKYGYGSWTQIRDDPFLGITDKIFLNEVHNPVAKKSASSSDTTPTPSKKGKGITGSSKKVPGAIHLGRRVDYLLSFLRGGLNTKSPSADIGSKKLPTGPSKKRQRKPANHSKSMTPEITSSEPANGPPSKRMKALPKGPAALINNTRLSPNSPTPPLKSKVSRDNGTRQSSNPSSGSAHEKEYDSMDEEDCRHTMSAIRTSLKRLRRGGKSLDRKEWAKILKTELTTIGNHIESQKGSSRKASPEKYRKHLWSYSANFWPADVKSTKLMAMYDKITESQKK
# Protein translocase subunit SecA (Escherichia coli (strain K12)), sequence (P10408 whole entry): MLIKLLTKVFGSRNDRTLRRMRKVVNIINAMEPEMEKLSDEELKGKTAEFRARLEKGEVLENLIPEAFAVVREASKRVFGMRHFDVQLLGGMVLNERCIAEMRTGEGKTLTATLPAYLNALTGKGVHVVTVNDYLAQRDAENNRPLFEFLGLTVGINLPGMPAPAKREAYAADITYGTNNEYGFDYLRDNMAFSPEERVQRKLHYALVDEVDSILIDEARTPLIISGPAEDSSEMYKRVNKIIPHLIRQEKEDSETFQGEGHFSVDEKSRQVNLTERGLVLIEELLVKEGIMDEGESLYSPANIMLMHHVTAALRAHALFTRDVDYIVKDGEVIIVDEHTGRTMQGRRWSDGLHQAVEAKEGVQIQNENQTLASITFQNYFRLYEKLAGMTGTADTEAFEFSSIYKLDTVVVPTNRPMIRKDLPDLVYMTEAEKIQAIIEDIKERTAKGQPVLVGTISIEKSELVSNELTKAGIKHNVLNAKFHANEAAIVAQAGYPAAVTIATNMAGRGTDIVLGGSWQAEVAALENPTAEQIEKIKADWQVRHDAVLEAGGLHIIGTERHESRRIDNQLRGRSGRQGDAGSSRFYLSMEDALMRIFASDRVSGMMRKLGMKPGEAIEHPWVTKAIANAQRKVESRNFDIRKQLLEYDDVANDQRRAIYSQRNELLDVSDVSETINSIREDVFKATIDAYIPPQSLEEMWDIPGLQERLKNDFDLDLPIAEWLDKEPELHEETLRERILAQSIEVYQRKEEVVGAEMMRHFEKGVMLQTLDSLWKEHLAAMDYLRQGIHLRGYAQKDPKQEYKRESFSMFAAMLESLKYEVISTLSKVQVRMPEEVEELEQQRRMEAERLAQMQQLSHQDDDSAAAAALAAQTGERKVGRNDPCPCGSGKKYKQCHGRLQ
# Sialic acid-binding Ig-like lectin 9 (Homo sapiens), sequence (Q9Y336 whole entry): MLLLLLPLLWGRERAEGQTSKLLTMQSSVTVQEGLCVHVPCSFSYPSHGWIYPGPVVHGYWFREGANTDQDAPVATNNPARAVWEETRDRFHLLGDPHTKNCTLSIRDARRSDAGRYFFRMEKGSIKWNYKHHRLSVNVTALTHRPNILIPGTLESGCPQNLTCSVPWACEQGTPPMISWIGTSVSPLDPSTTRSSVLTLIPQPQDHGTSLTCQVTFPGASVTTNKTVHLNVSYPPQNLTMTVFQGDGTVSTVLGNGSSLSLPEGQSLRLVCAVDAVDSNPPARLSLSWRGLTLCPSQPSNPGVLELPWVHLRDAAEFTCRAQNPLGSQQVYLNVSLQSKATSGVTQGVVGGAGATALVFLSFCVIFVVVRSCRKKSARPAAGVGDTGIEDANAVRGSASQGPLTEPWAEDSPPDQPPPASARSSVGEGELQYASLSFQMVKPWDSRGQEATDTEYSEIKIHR
SMILES,Percent Effect [1],Percent Effect [2],Percent Effect [3],Percent Effect (Trypanosoma cruzi),Percent Effect [4],Percent Effect [5],Percent Effect (Homo sapiens),Percent Effect [6],Percent Effect [7],Percent Effect [8]
CC(C)CNc1nc(C(=O)/N=c2\[nH]nc(C(C)(C)C)s2)cs1,2.26%,8.11%,-0.928%,-8.83%,1.75%,12.3%,19.4%,5.85%,17.1%,1.47%
N#Cc1cccc(N2CC3(CCN(C(=O)c4cccnc4)C3)CC2=O)c1 (stereo not given),-6.73%,9.09%,-3.3%,-4.58%,-3.64%,12.6%,-1.73%,3.68%,15.4%,-3.29%
CN(C)C(=O)CCC(=O)NCc1cccnc1-n1cnc2ccccc21,-4.75%,-2.7%,-1.92%,-1.46%,-9.44%,-1.03%,-10.5%,1.6%,-2.44%,0.948%
COc1ccc(OC)c(Sc2ncccc2C(=O)N(C)CCC#N)c1,-2.48%,16.9%,-3.09%,0.75%,0%,15.5%,32.7%,4.83%,10%,-12.2%
COCC(C)NC(=O)c1cc(Br)c2c(c1)OCCO2 (stereo not given),-0.916%,5.33%,4.72%,-4.82%,8.43%,8.74%,10.6%,-2.63%,2.56%,-7.03%
CC[C@H](C)Nc1nccc(-c2cnc3sc(C)c(C)n3c2=O)n1,-6.51%,0%,0.241%,-3.61%,-3.55%,12.6%,15.3%,-3.68%,-10.3%,-9.65%
Cc1ccccc1CC(=O)N(C)C1CCCC1,-3.46%,13.3%,-5.48%,-4.62%,3.1%,16.2%,17%,3.68%,7.69%,-11.3%
O=C(c1cc(Cl)c2c(c1)OCCO2)N1CCCC(n2cncn2)C1 (stereo not given),-2.53%,-5.33%,5.05%,0.402%,1.77%,1.78%,6.76%,-0.526%,0%,2.59%
